Test results reported in PubChem BioAssay.

Key:
[1] = molecular target: Tumor necrosis factor receptor superfamily member 10B (Homo sapiens) (UniProt O14763); test: viability loss of caspase-8 NB7 cells with TRAIL – with/without TRAIL, luminescence panel, confirmation (AID 651596); conditions: NB7 neuroblastoma + caspase-8, TRAIL sensitization, NB7 Caspase-8, with TRAIL, mean of runs, at 10 µM, stronger effect = higher value
[2] = as above; conditions: NB7 neuroblastoma + caspase-8, without TRAIL, NB7 Caspase-8, without TRAIL, mean of runs, at 10 µM

Tumor necrosis factor receptor superfamily member 10B (Homo sapiens), sequence (O14763 whole entry, looked up): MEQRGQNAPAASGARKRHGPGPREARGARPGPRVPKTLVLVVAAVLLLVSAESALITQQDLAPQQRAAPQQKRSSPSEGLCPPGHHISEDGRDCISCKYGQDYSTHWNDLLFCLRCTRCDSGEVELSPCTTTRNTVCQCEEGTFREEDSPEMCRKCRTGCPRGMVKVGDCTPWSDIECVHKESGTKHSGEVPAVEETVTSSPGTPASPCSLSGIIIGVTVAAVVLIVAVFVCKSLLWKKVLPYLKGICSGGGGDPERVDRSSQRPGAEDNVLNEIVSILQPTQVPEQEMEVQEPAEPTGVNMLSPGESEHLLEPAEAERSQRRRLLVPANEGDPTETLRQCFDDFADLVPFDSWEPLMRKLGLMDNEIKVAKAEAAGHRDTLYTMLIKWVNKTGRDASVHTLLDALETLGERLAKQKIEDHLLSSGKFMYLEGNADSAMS

SMILES | activity [1] [%] | activity [2] [%]
CCCc1cc2c(=O)c(-c3ccc4c(c3)OCCO4)coc2cc1OC(=O)c1ccco1 | 65.5 | 66.4
CCc1ccc2nc(N(CCCN(C)C)C(=O)c3ccc(C(=O)c4ccccc4)cc3)sc2c1 | 50.6 | 18.7
CCCCCC(=O)N1C[C@H](n2cc(COC(=O)c3ccccc3)nn2)[C@@H](O)C[C@@H]1c1ccc(Cl)cc1 | 72.6 | 61
Cc1cc(C)c(C)c(S(=O)(=O)N2CCN(c3ncnc4ccccc34)CC2)c1C | 40.2 | 40.1
O=C(CCl)N(CCc1ccccc1)CCc1ccccc1 | 99.4 | 98.2
CCC(=O)c1ccc(OCC(=O)OCC(=O)N2CCCc3ccccc32)cc1 | -9.15 | -14.8
O=[N+]([O-])c1ccc(-c2nc(C(Cl)Cl)c3ccccc3n2)cc1 | 56.8 | 96.3
CC(=O)c1c(C)[nH]c(C(=O)Nc2nc(C)cs2)c1C | 80.2 | 82.6
Cc1ccc(-c2nc(N/N=C/c3cccc([N+](=O)[O-])c3)c3ccccc3n2)cc1 | 70.8 | 63.5
CSc1cc(-c2ccc(Cl)cc2)n(Cc2ccccc2)c(=O)c1C#N | 72.2 | 48.5
CC(=O)Oc1ccc(/C=N\NC(=O)c2cc3c(ccc4ccccc43)o2)cc1 | 64.6 | 67.7
CCC(C)N(CC(=O)Nc1cccc(C)c1C)C(=O)CCl (stereo unspecified) | 99.5 | 99.3
Cc1cc(-c2ccccc2)nc(N/N=C/c2ccccc2)n1 | 61.6 | 50.3
O=C(COc1ccc2ccccc2c1)Nc1nccs1 | 58 | 55.8
C#Cc1ccc(NC(=O)C2(C)CCN2C(=O)C2(c3ccccc3)CCCC2)cc1 (stereo unspecified) | 91.3 | 84.6
O=C(N/N=C/c1ccc2ncccc2c1)c1ccco1 | 75.7 | 70.7
Cc1cc(C(=O)CSc2nnc(N)s2)c(C)n1Cc1cccs1 | 72.5 | 77.5
CCC[C@H](CN[C@@H](CNC)[C@H](C)CC)NCCc1cc(C(F)(F)F)cc(C(F)(F)F)c1 | 65.7 | 96.1
CN(C)CCCNC(=O)C[C@H]1C[C@H](C(=O)N2CCCCC2)[C@@]2(CCc3ccccc3)c3[nH]c4ccc(Cl)cc4c3CCN2C1=O | 35.8 | 82.6
O=C(Nc1cccnc1Cl)c1ccc2c(Cl)c3c(nc2c1)CCC3 | 78.5 | 78.4
COc1ccc(C(=O)Nn2c(SCC(=O)N3CCC(C)CC3)nc3ccccc3c2=O)cc1 | 68.2 | 67.2
Nc1nn2cc(-c3ccccc3)nc2c2ccccc12 | 54.7 | 53.4
CCCCCCc1cc2cc(C(=O)Nc3ccccc3)c(=O)oc2cc1O | 72.8 | 65.2
O=C(Nc1nc(-c2nc3ccccc3s2)cs1)C1CC1 | 59 | 69.9
CCOC(=O)c1sc2nc(-c3cccnc3)ccc2c1N | 56 | 49.2
Cn1c(-c2ccccc2F)cc2onc(-c3ccccc3)c2c1=O | 63 | 65.1

SMILES | activity [1] [%] | activity [2] [%]
O=C(Cn1ncc(Cl)c(Cl)c1=O)NC1CCCCC1 | 98 | 98.5
Cc1ccc2oc(-c3ccccc3)c(C(=O)O)c(=O)c2c1 | 29.9 | 39.2
O=C(Nc1nnc(/N=C/c2ccco2)s1)c1ccc(F)cc1 | 39.8 | 28.4
CCCOc1ccc(-c2nnc(-c3ccco3)o2)cc1 | 53.5 | 50.9
Cc1ccc(C2=NS(=O)(=O)N(C)C(C(=O)NCc3cccs3)=C2)cc1 | 5.95 | 0.8
O=C(/C=C/c1cccc(F)c1)N1CCc2ccccc21 | 55.1 | 52.8
Cc1cccc(NC(=O)CCc2ccc(N3C(N)=NC(N)=NC3(C)C)cc2)c1 | 81.3 | 80.4
CC(C)c1ccc(C(=O)Nc2cccnc2)cc1 | 57.1 | 56.2
N#C/C(=C(/O)c1ccc([N+](=O)[O-])s1)c1nc2ccccc2[nH]1 | 36.3 | 25
CCCn1c(C)cc(C(=O)COC(=O)c2cc(=O)[nH]c3ccccc23)c1C | 61.2 | 59.1
CN(C(=S)NC(=O)c1ccc(Cl)cc1)C1CCCCC1 | 40.6 | 60
COc1ccc(/C=N/Nc2cc(C)nc3ccc(Br)cc23)cc1 | 61 | 78
CCOc1cccc(C(=O)Nc2ccc3[nH]ncc3c2)c1 | 61 | 67
CCc1ccc(-c2cc3c(=O)n(CC(=O)NCCCN4CCC(Cc5ccccc5)CC4)nc(C)n3n2)cc1 | 55.9 | 71.5
O=C(NN=Cc1ccc2c(c1)CCN2)c1cccs1 | 47.9 | 57.8
Cc1cccn2c(=O)c3cc(C(=O)NCCc4ccccc4)c(=N)n(Cc4ccco4)c3nc12 | 19.5 | 5.95
N#Cc1ccc(NC(=O)Nc2ccc(Cl)cc2)cc1 | 81 | 65.3
CC[C@]12c3[nH]c4ccc(Cl)cc4c3CCN1C(=O)[C@@H](CC(=O)NCc1cccc(C(F)(F)F)c1)C[C@@H]2C(=O)N1CCN(C(=O)c2ccco2)CC1 | 71 | 68.7
O=c1oc2c(O)cccc2cc1-c1nc2ccccc2[nH]1 | 72 | 68.8
O=C(Nc1ccccc1)c1cn2ccccc2n1 | 54.9 | 55.7
N/C(=N\OC(=O)c1cccc(Br)c1)c1ccc(Br)cc1 | 78.1 | 90.1
C/C(Cn1nnc([N+](=O)[O-])n1)=N\NC(=O)c1ccccc1O | 43.8 | 51
C=C1C(=O)OC2C=C(CO)C3OC3C3OC3(C)CC(OC(=O)/C(=C/C)COC(C)=O)C12 (stereo unspecified) | 70.1 | 81
Cc1ccnc(NC(=S)NC(=O)c2cccs2)c1 | 90 | 87.7
CCC(C)c1ccc(NC(=O)c2cccs2)cc1 (stereo unspecified) | 72.8 | 68.1
CN(C)S(=O)(=O)c1ccc(-c2csc(N/N=C/c3ccco3)n2)cc1 | 81 | 77.8

SMILES | activity [1] [%] | activity [2] [%]
Cc1cccc2sc(NNC(=O)c3ccc(S(=O)(=O)N4CCCC(C)C4)cc3)nc12 (stereo unspecified) | 51.8 | 42.3
COc1ccc(-c2cc(-c3ccccc3)c(C#N)c(S(C)=O)n2)cc1 (stereo unspecified) | 95.2 | 99.2
Nc1c(C(=O)N2CCOCC2)sc2nc3c(cc12)CCCC3 | 67.5 | 63.5
Cc1cccc(/C(N)=N/OC(=O)c2ccoc2C)c1 | 90.8 | 91.8
COn1c(SCc2cccc(Cl)c2)nc2ccccc2c1=O | 52.4 | 26.3
CC(C)(C)NCCC(O)c1cc(C(F)(F)F)nc2c(C(F)(F)F)cccc12 (stereo unspecified) | 97.5 | 96.7
Clc1ccc(-n2ncc3c(N4CCCC4)ncnc32)cc1 | 66.2 | 53.2
CN(C)c1ccc(C=Nc2ccccc2C(N)=O)cc1 | 85.3 | 86.5
CCOc1cc(C(=O)O/N=C(\N)c2ccccn2)cc(OCC)c1OCC | 91.1 | 78.5
COc1ccc(Cn2c(SCc3cc(C)ccc3C)nc3cc(OC)c(OC)cc3c2=N)cc1 | 94.9 | 97.8
COc1ccc(-c2cc(CNc3nc(NC(C)C)nc4cc(-c5ccccc5)sc34)on2)cc1 | 91.6 | 92.4
Clc1ccc(-c2nnc(SCc3ccon3)o2)c(Cl)c1 | 51.8 | 58.7
O=C(Nc1ccc2[nH]ccc2c1)c1ccc(F)cc1 | 89.7 | 87
C#CCN(C[C@@H]1[C@@H](OC(=O)NCc2ccccc2F)[C@@H](OC(=O)NCc2ccccc2F)Cn2c(=O)ccc(=O)n21)S(=O)(=O)c1ccc(C)cc1 | 95 | 93.6
Cc1cc(C)c2c(=N)c3ccccc3n(CCCCCCCCn3c4ccccc4c(=N)c4c(C)cc(C)nc43)c2n1 | 78.3 | 98.7
Cc1ccccc1NC(=O)Cc1nc(COC(=O)c2ccc(S(C)(=O)=O)c([N+](=O)[O-])c2)cs1 | 80.5 | 93.9
Nc1ccc(C(=O)Nc2nc3ccccc3s2)cc1 | 44.8 | 41
Cn1cc([N+](=O)[O-])c(C(=O)Nc2nc(-c3ccc(Cl)cc3)cs2)n1 | 97.3 | 98.7
COc1ccc(-c2cn3ccccc3n2)cc1[N+](=O)[O-] | 50.9 | 53
CN1CC(=O)N2C(c3ccc(Cl)cc3)c3[nH]c4ccccc4c3C[C@H]2C1=O (stereo partly specified) | 94.7 | 92.8
CCCOc1ccc(-c2cn3ccccc3n2)cc1[N+](=O)[O-] | 57 | 52.1
O=C(NC(=S)Nc1ccccn1)c1ccccc1 | 77.8 | 76.8
Cc1ccc(S(=O)(=O)N2C[C@H]3[C@H]4C(=O)N(C5CCCCC5)C(=O)[C@H]4CC(=O)[C@H]3[C@@H]2c2cccc3ccccc23)cc1 | -8.53 | -13.6
O=C(Cn1ncc(Cl)c(Cl)c1=O)c1ccc2c(c1)OCCO2 | 39.7 | 76
CN(NC(=O)c1cccc(Cl)c1)c1nc(-c2ccccc2)nnc1C(F)(F)F | 75.1 | 39.9
NC(=S)NN=C1c2ccccc2-c2c(F)c(F)c(F)c(F)c21 | 72.1 | 71.4
